{"source": "PubChem BioAssay AID588742", "about": "(Southern Research Specialized Biocontainment Screening …, 2011)", "note": "Screen size: about 1,800 compounds; about 410 (23%) were called active. The rule behind the calls is not given here. Only a sample is shown. A call without a number means that no potency is given here. Potency and affinity values are given separately.", "data": [{"assay": "Vero cell cytotoxicity, cytotoxicity control for flavivirus capping enzyme inhibitors (AID 588742)", "conditions": "Vero cells viability, cytotoxicity counter-screen; series mostly up to 40 µM", "values": [{"compound": "C#CCOc1ccc(/C=C2/C(=O)ON=C2C)cc1Cl", "outcome": "inactive"}, {"compound": "O=C1CCNc2cc3ccccc3cc21", "outcome": "inactive"}, {"compound": "COc1ccc(C2C(C#N)=C(N)Oc3c2c(C)nn3-c2ccccc2)cc1Cn1nc(C)c([N+](=O)[O-])c1C", "note": "(centres undefined)", "outcome": "inactive"}, {"compound": "O=c1[nH]n2c(=O)c3c([nH]c2c1N=Nc1cccc(C(F)(F)F)c1)CCCC3", "outcome": "inactive"}, {"compound": "O=c1oc2ccccc2c(O)c1/C=C1\\C=Nc2ccccc21", "outcome": "inactive"}, {"compound": "CCOc1ccc(N2C(=O)C(Cl)=C(N3CCOCC3)C2=O)cc1", "outcome": "inactive"}, {"compound": "COC(=O)c1c(C)c2c(C)cc3ccccn3c-2c1C(=O)OC", "outcome": "inactive"}, {"compound": "Cc1c(CCC(=O)O)c(=O)oc2c(C)c(OCc3cc4c(cc3Cl)OCO4)ccc12", "outcome": "inactive"}, {"compound": "C=CCN=C1N[C@@H](c2cccc(C(F)(F)F)c2)C(C(=O)OC)=C(C)N1CC", "outcome": "inactive"}, {"compound": "Cc1c(OC(=O)c2ccc([N+](=O)[O-])cc2)c2c(c[n+]1C)COC(C)(C)OC2", "outcome": "inactive"}, {"compound": "CCOC(=O)c1cc(-c2ccc(/C=C3/C(=O)NC(=O)C(C#N)=C3C)o2)ccc1Cl", "outcome": "inactive"}, {"compound": "CCC(c1ccccc1)C(CC)c1cc(O)c(O)c(O)c1", "note": "(centres undefined)", "outcome": "inactive"}, {"compound": "N#CC1=C(N)C2=C(N3CCCCC3)CCCC2C1(C#N)C#N", "note": "(centres undefined)", "outcome": "inactive"}, {"compound": "COc1ccc(C2Nc3cccc4cccc(c34)N2)cc1", "outcome": "inactive"}, {"compound": "COc1ccc(-c2cc(-c3ccc(Cl)cc3)c(C#N)c(SCC(=O)O)n2)cc1", "outcome": "inactive"}, {"compound": "CCOC(=O)/C(C#N)=C/c1c(N2CCN(CC)CC2)nc2c(C)cccn2c1=O", "outcome": "inactive"}, {"compound": "COc1ccccc1N(O)C1CC(=O)N(c2ccc(F)cc2)C1=O", "note": "(centres undefined)", "outcome": "inactive"}, {"compound": "CC(=O)N(C1=C(Cl)C(=O)c2ccccc2C1=O)c1ccc(C(=O)O)cc1", "outcome": "inactive"}, {"compound": "O=S(c1ccccc1O)S(=O)c1ccccc1O", "note": "(centres undefined)", "outcome": "inactive"}, {"compound": "Cc1cc(=O)n(CCc2ccccc2)c(O)c1C#N", "outcome": "inactive"}, {"compound": "CC1CC2=C(NC(=S)NC2c2ccccc2F)/C(=C/c2ccccc2F)C1", "note": "(centres undefined)", "outcome": "inactive"}, {"compound": "COc1ccc(N2C(=O)C(Cl)=C(N3CCOCC3)C2=O)cc1", "outcome": "inactive"}, {"compound": "O=C1N=c2ccc(Br)cc2=C1c1sc(=S)n(NS(=O)(=O)c2ccccc2)c1O", "outcome": "inactive"}, {"compound": "COC(=O)CN(c1ccccc1C)S(C)(=O)=O", "outcome": "inactive"}, {"compound": "COc1cccc(/C=C2\\SC(=S)N(C(Cc3ccccc3)C(=O)O)C2=O)c1", "note": "(centres undefined)", "outcome": "inactive"}, {"compound": "COc1ccc(-c2csc(NC(=O)CSc3nc(C)nc4sc(C(=O)O)c(C)c34)n2)cc1", "outcome": "inactive"}, {"compound": "Oc1ccc(/C=N/NC(=S)Nc2cccnc2)c(O)c1O", "outcome": "inactive"}, {"compound": "CCSc1ncc(Cl)c(C(=O)N(Cc2ccc(N(C)C)cc2)C2CCS(=O)(=O)C2)n1", "note": "(centres undefined)", "outcome": "inactive"}, {"compound": "CCN(CCO)c1ccc(NC(=S)Nc2cccc(S(=O)(=O)N(C)C)c2)cc1", "outcome": "inactive"}]}]}
